Data on 9 molecules can be found in PubChem BioAssay (NCATS).

Assay [1] addresses Lysosomal acid glucosylceramidase (Homo sapiens) (UniProt P04062). Nature of the assay: Glucocerebrosidase-p2 (AID 348; in the data active = potency below about 10 µM; also: potency is read from the fitted curve at half-maximal effect). The following applies: purified GBA, blue fluorogenic substrate, 40 min. In short, it runs like this:
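Normal human glucocerebrosidase (0.2 nM) with blue fluorogenic substrate (80 uM final) in citrate/phosphate pH 5.9 with 10mM sodium taurocholate, 0.01% tween-20; 40 min RT, NaOH/glycine stop; fluorescence Ex 365/Em 440; AC50 from a titration from 0.6 nM upwards.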

The target of assay [2] is Cytochrome P450 1A2 (Homo sapiens) (UniProt P05177). The assay can be described thus: p450-cyp1a2 (AID 410; calls by dose curve; also: potency is read from the fitted curve at half-maximal effect;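 as to activity change, negative = inhibition: -100% = full effect of reference inhibitor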). The following applies: recombinant CYP1A2, luciferin-ME demethylation, luminescence; series mostly up to 57 µM. An outline of the steps: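 Luminescent demethylation readout: Luciferin-ME (100uM, equal to Km) turned over by 20nM CYP1A2 for 60 min at room temperature after NADPH regeneration addition, following 10 min compound preincubation. Normalization used 57 uM furafylline as full inhibition.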
Sequence of Cytochrome P450 1A2 (Homo sapiens) (P05177 whole entry, looked up): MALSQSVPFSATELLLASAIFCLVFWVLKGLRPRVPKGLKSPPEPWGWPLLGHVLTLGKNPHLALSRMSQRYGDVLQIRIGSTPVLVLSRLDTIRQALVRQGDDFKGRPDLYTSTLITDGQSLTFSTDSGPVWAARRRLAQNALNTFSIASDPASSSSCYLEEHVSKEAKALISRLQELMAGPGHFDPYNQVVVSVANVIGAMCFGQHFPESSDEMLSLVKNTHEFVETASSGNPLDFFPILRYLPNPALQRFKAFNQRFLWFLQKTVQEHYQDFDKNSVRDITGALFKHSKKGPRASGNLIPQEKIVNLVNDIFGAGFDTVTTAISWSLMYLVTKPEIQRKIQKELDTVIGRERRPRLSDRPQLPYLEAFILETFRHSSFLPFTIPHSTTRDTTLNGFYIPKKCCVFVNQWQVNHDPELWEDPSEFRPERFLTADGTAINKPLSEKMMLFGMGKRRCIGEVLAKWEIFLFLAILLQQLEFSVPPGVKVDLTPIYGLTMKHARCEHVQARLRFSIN

Assay [3] can be described thus: Stat Signaling Pathway (AID 446; active = well fitted curve in either direction with a large enough effect, not every such curve was filed as active;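 also: ME-180 cervical cancer cells given 40 pM IL-6 alongside compound; SIE-controlled beta-lactamase reporter measured as 460/530 nm FRET emission ratio; % is scaled to controls: 0 for no effect and ±100 for the full control effect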). The following applies: ME-180 SIE beta-lactamase reporter, IL-6 stimulated, 5 h; at 7.69 µM (top of the series) unless noted. In short, it runs like this: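 Compound effects on IL-6-induced STAT reporter activity were measured in ME-180 cells. After overnight culture, cells were co-treated with 40 pM IL-6 for 5 hrs before beta-lactamase substrate loading at room temperature.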

The target of assay [4] is Glucocorticoid receptor (Homo sapiens) (UniProt P04150). Nature of the assay: GR-EFC Redistribution (AID 451; calls by dose curve; also: potency is read from the fitted curve at half-maximal effect). The following applies: CHO-K1 GR-EFC translocation, beta-gal luminescence, 2 h. In short, it runs like this:
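Translocation of GR-ED fusion to nuclear EA restores b-gal, read by luminescence after 1 h room-temperature detection. Engineered CHO-K1 biosensor cells, 1,000/well, exposed 2 h at 37 C to titrations up to 46 uM final.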

For assay [5], the target named is Mitogen-activated protein kinase 10 (Mus musculus) (UniProt Q61831). The assay can be described thus: JNK3 AlphaScreen Assay (AID 530; active = well fitted curve in either direction with a large enough effect, not every such curve was filed as active;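 also: kinase came from lysate of stimulated human HepG2 cells; signal reports phosphorylation of biotinylated GST-cJun 1-79 at Ser73 with 10 µM ATP; % is scaled to controls: 0 for no effect and ±100 for the full control effect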). The following applies: JNK3 lysate, c-Jun phosphorylation; series mostly up to 57.1 µM. An outline of the steps:
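qHTS titrations with 15 min compound pre-incubation before adding ATP (10 uM final). Read-out: AlphaScreen of Ser73-phosphorylated biotin-GST-cJun using HepG2 lysate JNK3 activated by IL-1β and TNFα.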
In general terms: Bead proximity is the source of the signal in Alpha formats.

Assay [6] deals with 3',5'-cyclic-AMP phosphodiesterase 4B (Homo sapiens) (UniProt Q07343). Nature of the assay: qHTS Assay for Inhibitors of PDE-IV (AID 607; active = well fitted activation curve with a large enough effect in the main read-out, with a control signal flat, not every such curve was filed as active; also: % of control where 0% means no effect). To be noted: HEK293 ACTOne CNG channel cells, membrane potential fluorescence; series mostly up to 22.9 µM. In short, it runs like this:
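ACTOne HEK293 cells carry a modified cAMP-gated CNG channel and express endogenous PDE4; plated 1000 cells/well, compounds up to 22.9 uM final. Membrane-potential dye fluorescence (ex 535/em 590) was read; parental cells received 10 uM forskolin + 100 uM RO 20-1724.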

Assay [7] addresses Cytochrome P450 3A4 (Homo sapiens) (UniProt P08684). Nature of the assay: qHTS Assay for Activators of Cytochrome P450 3A4 (AID 885). Also: nearly all actives have a fitted effect of over 65% in size. Also: potency is read from the fitted curve at half-maximal effect. The following applies: recombinant CYP3A4, Luciferin-PPXE luminescence, 60 min; series mostly up to 57.1 µM. In short, it runs like this: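 CYP3A4 activity: Luciferin-PPXE O-dealkylation, 25uM substrate, 200mM KPO4, RT throughout. Read-out is luciferase luminescence; higher values reflect activation.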
A general note: qHTS replaces the single test concentration by a dilution series.

Assay [8] can be described thus: Primary qHTS for small molecule stabilizers of the endoplasmic reticulum resident proteome: Secreted ER Calcium Modulated Protein (SERCaMP) assay (AID 1508630). Also: % is scaled to controls: 0 for no effect and ±100 for the full control effect. The following applies: SH-SY5Y GLuc-SERCaMP (Gaussia luciferase released on ER calcium loss) secretion, thapsigargin, luminescence; series mostly up to 38.4 µM. An outline of the steps: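 The SH-SY5Y reporter protocol was run at 3 concentrations up to 38.3 uM (primary) or 11 concentrations (follow-up): 16 h compound, 100 nM thapsigargin for 4 h, then extracellular luciferase luminescence.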

The target in assay [9] is Glucocorticoid receptor (Homo sapiens) (UniProt P04150). Nature of the assay: GR-GFP Redistribution (AID 450;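 active = compounds whose dose series gives a full or clear partial fitted curve of increased nuclear translocation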; also: potency is read from the fitted curve at half-maximal effect). To be noted: U2OS GR-GFP nuclear translocation, laser cytometry, 2 h.
Sequence of Glucocorticoid receptor (Homo sapiens) (P04150 whole entry, looked up, the tested form may be a part): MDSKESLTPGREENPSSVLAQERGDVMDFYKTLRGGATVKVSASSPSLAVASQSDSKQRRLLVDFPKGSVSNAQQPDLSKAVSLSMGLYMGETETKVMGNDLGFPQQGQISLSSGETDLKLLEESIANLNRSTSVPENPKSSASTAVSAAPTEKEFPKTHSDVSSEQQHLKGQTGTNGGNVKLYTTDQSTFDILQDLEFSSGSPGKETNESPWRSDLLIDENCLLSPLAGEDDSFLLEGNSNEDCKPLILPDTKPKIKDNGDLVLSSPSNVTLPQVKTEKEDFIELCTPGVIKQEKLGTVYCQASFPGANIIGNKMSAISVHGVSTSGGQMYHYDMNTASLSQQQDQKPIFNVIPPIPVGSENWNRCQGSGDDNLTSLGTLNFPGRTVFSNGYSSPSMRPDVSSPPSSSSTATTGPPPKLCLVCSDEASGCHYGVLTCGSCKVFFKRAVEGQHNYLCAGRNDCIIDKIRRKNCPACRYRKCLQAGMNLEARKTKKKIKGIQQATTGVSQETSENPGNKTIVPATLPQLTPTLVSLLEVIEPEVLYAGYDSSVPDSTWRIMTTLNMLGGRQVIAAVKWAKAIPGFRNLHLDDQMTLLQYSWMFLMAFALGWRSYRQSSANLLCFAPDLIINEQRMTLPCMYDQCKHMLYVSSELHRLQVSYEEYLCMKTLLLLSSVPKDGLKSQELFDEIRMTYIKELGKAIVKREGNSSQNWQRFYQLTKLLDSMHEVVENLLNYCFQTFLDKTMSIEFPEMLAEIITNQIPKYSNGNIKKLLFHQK
Assay [10] concerns the target Cytochrome P450 2C9 (Homo sapiens) (UniProt P11712). Nature of the assay: qHTS Assay for Inhibitors and Substrates of Cytochrome P450 2C9 (AID 883). Also: potency is read from the fitted curve at half-maximal effect; nearly all actives have a fitted effect of over 60% in size. The following applies: recombinant CYP2C9, luciferin-H luminescence, 60 min; series mostly up to 57.1 µM. In short, it runs like this:
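Luminescent read-out of deoxyluciferin hydroxylation, normalized to 57uM sulphaphenazole (AC100). Reaction: 10nM enzyme, 100uM Luciferin-H (equal to KM), 25mM KPO4, 10 min compound preincubation, then 60 min with NADPH regeneration, both at 37C.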

Assay [11] is described as follows: qHTS Assay for Identification of Small Molecule Agonists for Hypoxia Response Element Signaling Pathway (AID 914; active = well fitted activation curve with a large enough effect in the signal ratio, with a control signal flat, not every such curve was filed as active; the % refers to the signal ratio; also: potency is read from the fitted curve at half-maximal effect). To be noted: ME-180 HRE-bla reporter, beta-lactamase ratio, CoCl2, 17 h; activation: hits give high values. In short, it runs like this: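 AC50 values come from titration-series %Activity, taken as the 460/530nm ratio of CCF4 fluorescence (excitation 405nm). CellSensor HRE-bla ME-180 cells were treated 17 hours at 37 C with compound plus an EC50 level of CoCl2.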

Assay [12] is described as follows: AP1 Signaling Pathway (AID 357; active = well fitted curve in either direction with a large enough effect, not every such curve was filed as active; also: % is scaled to controls: 0 for no effect and ±100 for the full control effect). To be noted: ME-180 (cervical carcinoma) AP-1-bla reporter, EGF-induced, beta-lactamase ratio, 5 h; at 7.69 µM (top of the series) unless noted. An outline of the steps: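 Cells are seeded overnight, exposed to compound titrations and an EC50 level of EGF for 5 hours at 37 °C, then loaded with CCF4 dye for 2.5 hours. Beta-lactamase activity under the AP-1 element is read as a blue/green ratio.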

A short description of assay [13]: NFAT Signaling Pathway (AID 444; active = well fitted curve in either direction with a large enough effect, not every such curve was filed as active). To be noted: Jurkat NFAT-bla M1, carbachol, beta-lactamase ratio, 5 h; at 7.69 µM (top of the series) unless noted. An outline of the steps:
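Read-out: CCF4 FRET ratio (460 nm/530 nm) after 1 h RT dye loading, used for %activity and AC50 from titration series. Cells: Jurkat NFAT-β-lactamase/M1 line, treated with compound plus 1 uM carbachol for 5 h, 37 °C.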

The target of assay [14] is Cytochrome P450 3A4 (Homo sapiens) (UniProt P08684). Nature of the assay: qHTS Assay for Inhibitors and Substrates of Cytochrome P450 3A4 (AID 884). Also: % is scaled to controls: 0 for no effect and ±100 for the full control effect; nearly all actives have a fitted effect of over 50% in size. To be noted: recombinant CYP3A4, Luciferin-PPXE luminescence; series mostly up to 57.1 µM. In short, it runs like this:
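Luminescent readout of luciferin produced by CYP3A4 (20 nM) dealkylation of Luciferin-PPXE, 25 uM (its KM). NADPH-driven reaction ran 60 min at RT after 10 min compound preincubation; data scaled to 57 uM ketoconazole as 100% inhibition.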

Records with an inconclusive call do not appear. The source made the active and inactive calls. Unless noted, calls follow the shape of the dose curve; as a rule, active = well fitted curve in the direction sought with a large enough effect; inconclusive = small, poorly fitted or top-dose-only effect, or another doubt; inactive = no such curve, though single readings can be large; an effect the other way counts as inactive or inconclusive. Where only a bound is given, the exact number is not on record here.

Sequence of Lysosomal acid glucosylceramidase (Homo sapiens) (P04062 whole entry, looked up): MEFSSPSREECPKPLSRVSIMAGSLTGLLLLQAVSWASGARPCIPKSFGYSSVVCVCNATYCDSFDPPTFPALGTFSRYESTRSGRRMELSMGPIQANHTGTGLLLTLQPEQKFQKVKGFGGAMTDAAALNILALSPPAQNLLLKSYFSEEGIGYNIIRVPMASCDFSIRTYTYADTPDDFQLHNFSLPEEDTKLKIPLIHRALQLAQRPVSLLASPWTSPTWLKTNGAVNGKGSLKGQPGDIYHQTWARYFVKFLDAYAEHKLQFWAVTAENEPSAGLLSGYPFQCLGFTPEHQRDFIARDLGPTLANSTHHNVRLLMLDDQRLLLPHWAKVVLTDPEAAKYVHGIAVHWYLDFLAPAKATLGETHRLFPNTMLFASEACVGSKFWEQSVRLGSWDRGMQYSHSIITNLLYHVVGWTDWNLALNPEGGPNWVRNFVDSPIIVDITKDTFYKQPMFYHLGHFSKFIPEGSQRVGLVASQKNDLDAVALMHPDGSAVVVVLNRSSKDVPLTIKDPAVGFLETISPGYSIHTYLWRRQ
Sequence of 3',5'-cyclic-AMP phosphodiesterase 4B (Homo sapiens) (Q07343 whole entry, looked up): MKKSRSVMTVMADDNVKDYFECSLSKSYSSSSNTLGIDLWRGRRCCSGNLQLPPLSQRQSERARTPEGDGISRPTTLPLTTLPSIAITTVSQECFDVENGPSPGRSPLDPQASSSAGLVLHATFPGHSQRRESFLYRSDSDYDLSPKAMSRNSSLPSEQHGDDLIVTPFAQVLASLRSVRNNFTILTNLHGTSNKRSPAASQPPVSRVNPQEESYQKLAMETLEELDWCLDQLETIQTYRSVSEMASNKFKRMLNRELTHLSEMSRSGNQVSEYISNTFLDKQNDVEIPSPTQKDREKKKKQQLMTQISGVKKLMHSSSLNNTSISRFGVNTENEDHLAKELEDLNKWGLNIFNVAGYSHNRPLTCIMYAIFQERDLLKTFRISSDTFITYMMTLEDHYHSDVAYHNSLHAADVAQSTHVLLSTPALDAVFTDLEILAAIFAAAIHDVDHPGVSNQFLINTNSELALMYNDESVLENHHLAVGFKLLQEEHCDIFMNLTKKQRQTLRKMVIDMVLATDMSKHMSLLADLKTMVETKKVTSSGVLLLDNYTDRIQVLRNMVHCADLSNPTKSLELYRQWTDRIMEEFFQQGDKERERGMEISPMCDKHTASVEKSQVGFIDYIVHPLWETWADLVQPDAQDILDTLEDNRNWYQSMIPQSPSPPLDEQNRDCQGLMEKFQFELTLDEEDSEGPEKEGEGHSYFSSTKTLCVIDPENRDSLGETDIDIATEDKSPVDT
Sequence of Cytochrome P450 3A4 (Homo sapiens) (P08684 whole entry, looked up): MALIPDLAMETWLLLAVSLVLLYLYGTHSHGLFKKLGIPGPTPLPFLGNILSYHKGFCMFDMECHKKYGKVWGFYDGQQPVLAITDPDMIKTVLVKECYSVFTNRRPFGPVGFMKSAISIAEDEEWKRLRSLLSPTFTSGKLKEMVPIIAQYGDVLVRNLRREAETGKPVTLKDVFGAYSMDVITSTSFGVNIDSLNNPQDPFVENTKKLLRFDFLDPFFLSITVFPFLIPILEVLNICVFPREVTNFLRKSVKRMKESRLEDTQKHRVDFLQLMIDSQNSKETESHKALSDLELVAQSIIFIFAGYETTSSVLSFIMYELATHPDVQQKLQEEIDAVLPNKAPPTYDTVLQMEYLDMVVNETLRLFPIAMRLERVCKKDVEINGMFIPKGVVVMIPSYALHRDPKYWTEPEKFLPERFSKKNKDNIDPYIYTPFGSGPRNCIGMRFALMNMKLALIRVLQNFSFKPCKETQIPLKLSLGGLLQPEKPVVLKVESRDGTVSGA
Sequence of Cytochrome P450 2C9 (Homo sapiens) (P11712 whole entry, looked up): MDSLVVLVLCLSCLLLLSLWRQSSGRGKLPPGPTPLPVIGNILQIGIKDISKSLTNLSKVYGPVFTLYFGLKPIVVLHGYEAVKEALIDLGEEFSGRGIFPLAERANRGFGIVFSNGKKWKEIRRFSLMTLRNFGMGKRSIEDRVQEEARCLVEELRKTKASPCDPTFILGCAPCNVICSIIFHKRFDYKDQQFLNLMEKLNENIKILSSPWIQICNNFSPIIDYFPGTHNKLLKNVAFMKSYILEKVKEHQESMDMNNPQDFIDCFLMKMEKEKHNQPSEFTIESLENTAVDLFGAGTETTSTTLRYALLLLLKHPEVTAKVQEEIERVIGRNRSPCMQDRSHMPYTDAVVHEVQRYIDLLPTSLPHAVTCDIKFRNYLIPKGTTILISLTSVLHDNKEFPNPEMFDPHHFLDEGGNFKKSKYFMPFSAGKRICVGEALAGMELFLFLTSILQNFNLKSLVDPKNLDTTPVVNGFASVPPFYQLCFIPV

With `O=C(c1cccc(F)c1)N1CCC2(CCCN(Cc3nccs3)C2)CC1`, the Potency in [1] is > 11.4 µM (inactive); in assay [4], > 46 µM (inactive). The Potency entry in [2], in assay [5], in assay [6] and in assay [7] was “inactive” throughout. Moreover, the activity, negative = inhibition in assay [3] was 5.18% (inactive). The outcome in assay [8] was inactive.

On to `O=c1c(-c2cccs2)nc2cnc(Oc3cccc(Cl)c3)nc2n1C[C@H]1CCCO1`, for which the Potency in assay [1] is > 11.4 µM (inactive); in assay [2] it was 3.16 µM (active); in [9] it was > 9.22 µM (inactive); in assay [4], > 46 µM (inactive); in assay [10], 3.16 µM (active); in [11] it was 3.16 µM (active). Besides, the Potency entry in [6] and in assay [7] was “inactive” each time. Moreover, the outcome in [8] was inactive.

For the molecule `O=c1cnc2cnc(Nc3ccccc3)nc2n1C[C@H]1CCCO1`, the Potency is > 11.4 µM (inactive) in [1], 0.794 µM (active) in [2], > 9.22 µM (inactive) in [9] and > 46 µM (inactive) in assay [4]. Further, the Potency entry in assay [6] and in assay [7] was “inactive” each time. For the same molecule, the outcome in assay [8] was inactive.

As for `COc1ccc(NC(=O)N2CCC3(CC2)CCN(C(=O)c2cccc(F)c2)CC3)cc1`, the activity change, negative = inhibition is -4.05% (inactive) in [12] and 8.11% (inactive) in [13]. Further, the Potency entry in assay [2], in [5], in assay [6] and in [14] was “inactive” in each case. In assay [3], the activity, negative = inhibition was 0.897% (inactive). Besides, the Potency in assay [4] was > 46 µM (inactive); in assay [7], 12.6 µM (active). Further, the result in [8] was inactive.

Regarding `CCNc1ncc2nc(-c3cc(F)cc(F)c3)c(=O)n(Cc3cccs3)c2n1`, the Potency in assay [1] was > 11.4 µM (inactive); in assay [2], 5.01 µM (active); in assay [9], > 9.22 µM (inactive); in assay [4], > 46 µM (inactive); in [11] it was 0.794 µM (active). Also, the activity, negative = inhibition in [3] was 135% [activator] (active). Also, the Potency entry in assay [5] and in [7] was “inactive” in each case. Moreover, in assay [8], the outcome was inactive.

With `O=C(c1cccc(F)c1)N1CCC2(CCCN(C(c3ccccc3)c3ccccc3)C2)CC1`, the Potency is > 11.4 µM (inactive) in [1], 6.31 µM (active) in [2], > 46 µM (inactive) in [4] and 3.16 µM (active) in [10]. Moreover, the activity, negative = inhibition in assay [3] was 17.2% (inactive). In addition, the Potency entry in [5] and in assay [6] was “inactive” throughout. In assay [8], the outcome was inactive.

With `c1ccc(-c2ccc(N3CCCC4(CCNCC4)C3)cc2)cc1`, the values for the activity change, negative = inhibition in assay [12] and in assay [13] were 9.27% (inactive) and 24.2% (inactive), respectively. The Potency in assay [2] is 10 µM (active); in [4], > 46 µM (inactive). Moreover, the activity, negative = inhibition in assay [3] was -2.12% (inactive). Moreover, the Potency result in assay [6] and in [7] was “inactive” in each case. For the same molecule, in assay [8], the result was inactive.

As to `COCCn1c(=O)c(-c2cccs2)nc2cnc(Oc3cccc(Cl)c3)nc21`, the Potency in assay [1] is > 11.4 µM (inactive); in [9], > 9.22 µM (inactive); in assay [4], > 46 µM (inactive); in assay [11], 3.16 µM (active). Also, the Potency result in assay [6] was “inactive”. The outcome in assay [8] was inactive.

As to `COC(=O)N1CCC2(CCN(C(=O)Nc3cccc(F)c3)CC2)CC1`, the activity change, negative = inhibition in assay [12] was -21.3% (inactive); in assay [13], -11.6% (inactive). In addition, the Potency in [2] is 12.6 µM (active); in assay [4] it was > 46 µM (inactive). Further, in assay [3], the activity, negative = inhibition was 22.8% (inactive). For the same molecule, the Potency entry in [5] and in assay [6] was “inactive” each time. Moreover, in assay [8], the result was inactive.
